Source: PubChem (several laboratories)
BoNT A protease: BoNT A light chain protease inhibition; inhibition, % at 10 µM; multiplex microsphere protease substrate cleavage, flow cytometry; 360,000 tested, 0.17% active; note: plate controls were buffer without enzyme for full effect and enzyme alone for no effect
MazEF act: MazEF (E. coli) toxin RNase activation | P0AE70 | FAM/BHQ RNA-DNA oligo cleavage fluorescence, 5 h | activation, % at 20 µM | 350,000 tested, 0.32% active | AID 504720; in the data active = activation above about 50%
Anthrax LF prot: blocks Bacillus anthracis lethal factor protease. P15917. multiplex microsphere protease cleavage assay, LF. inhibition, % at 10 µM. 360,000 tested, 0.12% active. AID 588501; note: plate controls were buffer without enzyme for full effect and enzyme alone for no effect
BoNT F protease: blocks Botulinum neurotoxin F light chain protease. Multiplex microsphere protease cleavage assay, flow cytometry. inhibition, % at 10 µM. 360,000 tested, 0.22% active. AID 588497; in the data active = inhibition above about 35%, passing the limit was not always enough; inconclusive = no clear call, values can overlap the other calls; note: plate controls were buffer without enzyme for full effect and enzyme alone for no effect
Autofluor counter: flagged as autofluorescent in microsphere protease counterscreen | compound autofluorescence counterscreen, microsphere flow cytometry; active compounds read high | fluorescence intensity (test concentration not listed) | 360,000 tested, 3.1% active | AID 624483; in the data active = fluorescence intensity above about 16000; inconclusive = no clear call, values can overlap the other calls
Active calls of the source: *; ? = inconclusive; . = not tested or not shown. Rows were chosen to be rich in hits. Some 3.6% of all compounds tested hit in one or more screens of this group. Cut-off read from the data, not from the text of the source, unless noted: active = inhibition above about 30%; inconclusive = no clear call, values can overlap the other calls; inactive = below that.

SMILES	BoNT A protease	MazEF act	Anthrax LF prot	BoNT F protease	Autofluor counter
O=C(CCN1C(=O)c2ccccc2C1=O)Nc1sc2c(c1C(=O)NCc1ccco1)CCCC2	?	3	-10	-6	23594*
CN1C=CC=C/C1=C1\SC(=S)N(C2CCCCC2)C1=O	?	-5	-4	3	21024*
O=C(O)CNS(=O)(=O)c1cccc2nsnc12	2	4	4	0	22948*
COc1ccc(CCNC(=O)Nc2nnc([C@@H]3C[C@H](O)[C@@H](CO)O3)s2)cc1OC	0	.	8	6	2846
COc1cc(Cn2c3ccc(NC(=O)CCc4ccc(O)cc4)cc3c(=O)n2C)ccc1F	0	.	-8	-1	3735
CC1(C)CC(=O)c2cnc(NC(=O)CSc3nc4ccccc4o3)nc2C1	-1	14	-3	-33	5209
Cc1cc(C)c(C)c(S(=O)(=O)NCC(=O)N2CCCC2)c1C	1	-1	-1	0	20412*
COCCn1c(SCC(=O)NCc2cccs2)nnc1-c1ccc(OC)cc1	0	4	0	0	9387
O=C(N1CCOCC1)N1CCN(C(c2ccccc2)c2ccccc2)CC1	1	-3	-5	1	21654*
COc1ccc2nc(NC(=O)CN(c3ccc(C)cc3)S(=O)(=O)c3c(C)nn(C)c3C)sc2c1	-4	-3	-4	-6	20805*
COc1ccc(OC)c(C2=NOC(C(=O)Nc3cccc(C(C)=O)c3)C2)c1 (centres undefined)	0	0	0	2	23110*
CCCCOc1ccc(C(O)(CCC)CCN2CCOCC2)cc1 (centres undefined)	1	3	1	-4	2014
COCCCNC(=O)CC1C[C@H](C(=O)N(C(C)C)C(C)C)[C@@]2(C)c3[nH]c4ccccc4c3CCN2C1=O (some centres undefined)	0	-5	0	-8	3664
CCn1c(=S)[nH]c2cc(C(=O)OC)ccc2c1=O	0	1	3	-2	6493
CCOc1ccc(N=C2NC(=O)CS2)cc1	-3	5	2	-4	3162
CCc1ccc(NC(=O)c2noc3c2CCCCC3)cc1	1	1	-2	-4	10839
O=C(O)CCC1(CCC(=O)O)CCCC(CCC(=O)O)(CCC(=O)O)C1=O	0	5	-12	-48	2851
Cc1cccc(-n2ncc3c(N4CCCc5ccccc54)ncnc32)c1	1	-3	-6	0	20241*
CC(C)(C)C1CCc2onc(C(=O)N3CCOCC3)c2C1 (centres undefined)	0	3	1	0	11821
COc1ccc(-c2cc(C(=O)N3CCCc4ccccc43)no2)cc1OC	1	-3	-1	1	22113*
O=C(Nc1cnc2sccn2c1=O)c1ccc(Cl)cc1Cl	0	23	0	2	22211*
Cn1c(=O)c2c(ncn2CCCc2ccccc2)n(C)c1=O	3	-5	-13	4	20359*
CCN(CC)CCN(C(=O)CCS(=O)(=O)c1ccccc1)c1nc2c(C)cc(C)cc2s1	-3	-11	0	-3	7117
CCOc1ccc(Cl)cc1S(=O)(=O)N1CCC(C(=O)NCc2ccco2)CC1	-3	8	-1	-6	6114
COc1ccc(CNC(=O)CCS(=O)(=O)c2ccc3nc(C)sc3c2)cc1	-1	.	-4	-6	5943
SMILES	BoNT A protease	MazEF act	Anthrax LF prot	BoNT F protease	Autofluor counter
COc1cccc(NC(=O)c2ccc(-c3ccc([N+](=O)[O-])cc3)o2)c1	7	276*	-3	2	4456
NC(=O)c1ccccc1NC(=O)C1CCCO1 (centres undefined)	-4	7	2	-21	3317
O=C(CSc1nnc(-c2ccccn2)n1Cc1ccco1)Nc1ccc2c(c1)OCO2	-1	-3	-3	-3	20585*
Cc1ccc([N+](=O)[O-])cc1N/C=C1\CCCCC1=O	7	98*	8	-1	4905
CC1(C)C(=O)OC(C(=O)c2ccc(Cl)cc2)C(C)(C)C1=O (centres undefined)	1	5	-3	0	2438
CC1(CC(=O)N/N=C/c2cc([N+](=O)[O-])c(O)cc2O)OCCO1	-1	5	-4	-3	4678
CCOC(=O)N1CCN(C(=O)c2cc(C)c3c(C)nn(-c4ccccc4)c3n2)CC1	-1	-1	1	-1	23022*
O=C(O)/C(=N/NC(=O)c1ccc(Cl)cc1)c1ccccc1	?	8	31*	?	4073
O=C(O)c1ccc(Cl)c(S(=O)(=O)NCc2cccnc2)c1	-1	-14	-2	0	3280
C[C@H](O)[C@@H]1C(=O)N2CCc3c([nH]c4ccccc34)[C@@H]2C[C@@H]1N(C)S(=O)(=O)c1ccccc1	1	5	4	-3	4023
O=C(c1cccc(-c2ccccc2)c1)N1CC[C@@H](N2CCC(O)CC2)[C@H](O)C1	-1	-1	8	11	19128*
C/C(=N\O)C1/C(=N/O)CC2C1C2(C)C (centres undefined)	-1	-4	-1	-2	23424*
CC(C)(C)NC(=O)C(c1c[nH]c2ccccc12)N(C(=O)Cn1nnc(-c2ccc(Cl)cc2)n1)c1ccccc1F (centres undefined)	-1	0	-1	-2	2094
Cc1ccccc1OCC(=O)Nc1ccc2c(c1)C(=O)N(CCC(=O)O)C2=O	1	0	-4	-4	4441
CCC1(CC)Cc2ccccc2C2=C(C(=O)N3CCCCC3)C(=O)C(=O)N21	-2	-1	0	-4	2596
N#Cc1cnn(Cc2ccccc2)c1/N=C/N1CCOCC1	0	1	2	-5	4195
CCCCCC(=O)N1C[C@@H](O)[C@H](n2cc(C3CC3)nn2)C[C@@H]1c1ccc(C)cc1	0	4	-4	-3	2970
CCOC(=O)N1CCN(C/C(C)=C/c2ccccc2)CC1	?	-4	-2	12	20298*
CCCc1ccc(-c2cc(C(=O)NN3CCOCC3)c3ccccc3n2)cc1	0	6	-9	0	23255*
COc1nc(C#N)c(N2CCOCC2)o1	-2	6	-2	-3	23391*
COc1ccc(-c2csc(C)n2)cc1OC	0	1	-3	4	23023*
Cn1c(CSc2nc3ccccc3s2)nc2ccccc21	-3	-1	-3	-5	22150*
O=[N+]([O-])c1ccccc1S(=O)(=O)N1CCCc2ccccc21	-1	-1	9	-25	3951
CCOC(=O)c1cn2nc(-c3ccc(OCC)cc3)cc2nc1C1CCN(C(=O)OC(C)(C)C)CC1	0	-3	-4	-3	9697
COC(=O)C[C@@H]1C[C@@H]2c3cc(NC(=O)Cc4ccncc4)ccc3O[C@@H]2[C@@H](CO)O1	0	7	-5	-10	3060
COC(=O)c1[nH]c2cccc(OC)c2c1NC(=O)CN1CCOCC1	-1	-6	2	-4	2909
